Laboratory results reported in PubChem BioAssay AID1159580 (chemical genetic matrix, 2015).
Where “and” joins values, the source holds several entries; their conditions need not be identical. Equal entries are not always repeated. About 2,000 (36%) of roughly 5,500 compounds were called active. Roughly 18% stayed inconclusive and do not appear here. No stated cut-off is given here; in the data, active means normalized growth mostly below about 0.91 (no sharp cut-off); inconclusive means no clear call, values can overlap the other calls; inactive means mostly above about 0.92. The list shows a part of the results.

Experiment: chemical genetic growth profiling, strain panel (AID 1159580);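 further: tested at 20 µM; growth read once vehicle control cultures reached saturation at 30 °C; 1 = growth at the plate median or of vehicle wells; lower values mean less growth of the strain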
Settings: S. cerevisiae deletion strains, growth OD

Measured: normalized growth

CCn1cc(C(=O)O)c(=O)c2ccc(C)nc21
active: locus YAL021C, strain ccr4, active compounds read low 0.805 | locus YAL026C, strain drs2, active compounds read low 0.855 | locus YAL030W, strain snc1, active compounds read low 0.917 | locus YBR229C, strain ROT2, active compounds read low 0.914 | locus YBR279W, strain paf1, active compounds read low 0.924 | locus YDL040C, strain nat1, active compounds read low 0.923 | locus YDL192W, strain arf1, active compounds read low 0.9 | locus YDR137W, strain rgp1, active compounds read low 0.345 | locus YDR195W, strain ref2 0.691 | locus YGL167C, strain pmr1, active compounds read low 0.912 | locus YGL173C, strain kem1, active compounds read low 0.799 | locus YGL240W, strain doc1, active compounds read low 0.834 | locus YHR094C, strain hxt1, active compounds read low 0.923 | locus YHR129C, strain ARP1, active compounds read low 0.918 | locus YIR030C, strain dcg1, active compounds read low 0.914 | locus YJL134W, strain LCB3, active compounds read low 0.92 | locus YJL168C, strain set2, active compounds read low 0.895
inactive: locus YAL013W, strain DEP1, active compounds read low 0.938 and 0.977 | locus YAL040C, strain CLN3, active compounds read low 0.961 | locus YBL061C, strain skt5, active compounds read low 0.928 | locus YBR009C, strain hhf1, active compounds read low 0.947 | locus YBR021W, strain FUR4, active compounds read low 1.09 | locus YBR023C, strain chs3, active compounds read low 0.945 | locus YBR171W, strain sec66, active compounds read low 0.931 | locus YBR231C, strain swc5, active compounds read low 0.936 | locus YCL011C, strain gbp2, active compounds read low 0.939 | locus YCL016C, strain dcc1, active compounds read low 0.945 | locus YCL029C, strain bik1, active compounds read low 0.935 | locus YCL061C, strain MRC1 (second series), active compounds read low 0.961 | locus YCL061C, strain MRC1, active compounds read low 0.936 | locus YCL069W, strain vba3, active compounds read low 0.943 | locus YCR088W, strain abp1, active compounds read low 0.953 | locus YDL005C, strain med2, active compounds read low 0.983 | locus YDL035C, strain GPR1, active compounds read low 0.963 | locus YDL074C, strain BRE1, active compounds read low 1.06 | locus YDL101C, strain DUN1, active compounds read low 0.941 | locus YDL134C, strain PPH21, active compounds read low 0.912 | locus YDL185W, strain tfp1, active compounds read low 0.924 | locus YDR001C, strain nth1, active compounds read low 0.94 | locus YDR069C, strain doa4, active compounds read low 0.932 | locus YDR101C, strain arx1, active compounds read low 0.92 | locus YDR150W, strain NUM1, active compounds read low 0.936 and 0.96 | locus YDR159W, strain sac3, active compounds read low 1.07 | locus YDR162C, strain NBP2, active compounds read low 0.936 | locus YDR297W, strain sur2, active compounds read low 0.928 | locus YDR318W, strain mcm21, active compounds read low 0.963 | locus YDR334W, strain swr1, active compounds read low 0.916 | locus YDR335W, strain msn5, active compounds read low 0.937 | locus YDR363W, strain ESC2, active compounds read low 0.965 | locus YDR388W, active compounds read low 0.941 | locus YDR392W, strain spt3, active compounds read low 1.03 | locus YDR502C, strain sam2, active compounds read low 0.961 | locus YEL003W, strain gim4, active compounds read low 0.939 | locus YEL037C, strain rad23, active compounds read low 0.926 | locus YEL061C, strain CIN8 (second series), active compounds read low 0.935 | locus YEL061C, strain CIN8, active compounds read low 0.946 | locus YER002W, strain NOP16, active compounds read low 0.958 | locus YER015W, strain faa2, active compounds read low 0.947 | locus YER016W, strain bim1, active compounds read low 0.924 | locus YER110C, active compounds read low 0.9 | locus YER111C, strain swi4, active compounds read low 0.966 | locus YER155C, strain BEM2 (second series), active compounds read low 0.943 | locus YER155C, strain BEM2, active compounds read low 0.951 | locus YER167W, strain BCK2, active compounds read low 0.988 | locus YFR010W, strain ubp6, active compounds read low 0.974 | locus YGL078C, strain dbp3, active compounds read low 0.947 | locus YGL086W, strain mad1, active compounds read low 0.954 | locus YGL227W, strain vid30, active compounds read low 0.939 | locus YGL248W, strain PDE1, active compounds read low 0.906 | locus YGL253W, strain hxk2, active compounds read low 0.957 | locus YGR078C, strain PAC10, active compounds read low 0.997 | locus YGR135W, strain pre9, active compounds read low 0.916 | locus YGR229C, strain SMI1, active compounds read low 1 and 0.98 | locus YHR013C, strain ard1, active compounds read low 1.02 | locus YHR027C, strain rpn1, active compounds read low 0.938 | locus YHR030C, strain SLT2, active compounds read low 0.921 and 0.918 | locus YHR079C, strain IRE1 (second series), active compounds read low 0.932 | locus YHR079C, strain IRE1, active compounds read low 0.97 | locus YHR142W, strain chs7, active compounds read low 0.979 | locus YHR200W, strain rpn10, active compounds read low 0.963 | locus YIL066C, strain RNR3, active compounds read low 0.972 | locus YIL073C, strain SPO22, active compounds read low 0.97 | locus YIL125W, strain kgd1, active compounds read low 0.951 | locus YJL092W, strain hpr5, active compounds read low 0.961 | locus YJL095W, strain BCK1 (second series), active compounds read low 0.942 | locus YJL095W, strain BCK1, active compounds read low 0.949 and 0.948 | locus YJL115W, strain asf1, active compounds read low 0.956 | locus YJL129C, strain trk1, active compounds read low 0.972 | locus YJL154C, strain vps35, active compounds read low 0.959 | locus YJL164C, strain tpk1, active compounds read low 0.946 | locus YJL166W, strain qcr8, active compounds read low 0.94 | locus YJL187C, strain SWE1 (second series), active compounds read low 0.93 | locus YJR043C, strain POL32, active compounds read low 0.967 | locus YJR066W, strain TOR1, active compounds read low 0.899 | locus YJR075W, strain HOC1, active compounds read low 0.972 and 0.961
